According to PubChem BioAssay (NCI):
This is part of a sample that, as a whole, favours compounds with a hit. Of some 83,000 tested, about 20% had one in any assay.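 Interpretation: 100, growth as untreated; towards 0, rising growth inhibition; 0, no net growth; 0 to -100, cell death. Compounds scoring below 10 were considered active.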 A number with no mark means an inactive call. Activity calls are given as the source filed them.

Tested on: HCC-2998 colon
Assay: NCI-60 one-dose screen, 48 h (100 = growth as untreated, 0 = no growth, -100 = all killed)
Details: 10 µM unless noted

With `COc1ccc(Nc2nc(Nc3cc(C)[nH]n3)c3cc(OC)c(OC)cc3n2)cc1` as the compound, how does the growth read?
Its growth is -73.3% [20 µM] (active).

For `O=C1c2c(c3c4cccnc4[nH]c3c3ccc4ccccc4c23)C(=O)N1O`, which growth is on record?
The growth was 77.2%.

How did the growth turn out when `CCOC(=O)c1c2c(n3ccc(NC(=O)CCN4CCCC4)cc13)C(=O)c1ncccc1C2=O` was run?
The growth was -83.5% (active).

For `COC(=O)c1c(C)nc(C)c2c1C(=O)C(Br)=C(NCCN1CCOCC1)C2=O`, which growth is on record?
The growth was 101%.

For `CCN1C(=O)N(CC)C2C1NC(=S)N2/N=C/C=C/c1ccccc1` (centres undefined), which growth is on record?
Its growth is 19%.

Which growth does the source give for `COCCNC(=O)Cc1cc(-c2ccc(Cl)cc2)n(-c2ccccc2)c1C` here?
Its growth is 99.3%.

With `Cc1nn(C)c2ncnc(Nc3ccccc3Br)c12` as the compound, how does the growth read?
The growth was 108%.

With `CCOC(=O)c1cnc2sc(-c3ccc(OC)cc3)nc2c1Cl` as the compound, how does the growth read?
The growth was 114%.

Which growth does the source give for `C=C(CNCCO)[C@@H]1CC[C@]2(CO)CC[C@]3(C)[C@H](CC[C@@H]4[C@@]5(C)CCC(NCCO)C(C)(C)[C@@H]5CC[C@]43C)[C@@H]12` (some centres undefined) here?
Its growth is 71.7%.

Which growth does the source give for `O=C1c2c(c3c4cc(F)ccc4oc3c3[nH]c4ccccc4c23)C(=O)N1O` here?
The growth was 70.3%.

For `Cc1nn(-c2ccccc2)c(Oc2ccccc2)c1/C=N/NC(=O)Cn1c(=O)sc2ccccc21`, which growth is on record?
The growth was 72.2%.

With `O=S(=O)(Nc1ccc(Br)cc1)c1ccc(-c2cnc(C3CC3)o2)cc1` as the compound, how does the growth read?
The growth was 56.2%.

`O=C1c2ccccc2C(=O)c2cc(Cn3c[n+](Cc4ccc5ccccc5c4)c4ccccc43)ccc21` was tested. Which growth did it give?
Its growth is 46.2%.

How did the growth turn out when `Cc1cc2c(c(C)n1)CN(C(=O)Nc1nc(-c3cncs3)ccc1N)C2` was run?
Its growth is 107%.
